Most compounds without a hit are left out; they make up all but 18% or so of the library.
Six1-Eya2 blk: qHTS Assay for Inhibitors of the Six1/Eya2 Interaction; Homeobox protein SIX1 (Homo sapiens) + Protein phosphatase EYA2 (Homo sapiens), …; AlphaScreen GST-Six1/His-Eya2 binding, biochemical; active compounds read low; activity change, % (test concentration not listed); 360,000 tested, 0.56% active; in the data active = activity change below about -65%; inconclusive = mostly about -30% to -63%
Target sequence (O00167 whole entry, looked up): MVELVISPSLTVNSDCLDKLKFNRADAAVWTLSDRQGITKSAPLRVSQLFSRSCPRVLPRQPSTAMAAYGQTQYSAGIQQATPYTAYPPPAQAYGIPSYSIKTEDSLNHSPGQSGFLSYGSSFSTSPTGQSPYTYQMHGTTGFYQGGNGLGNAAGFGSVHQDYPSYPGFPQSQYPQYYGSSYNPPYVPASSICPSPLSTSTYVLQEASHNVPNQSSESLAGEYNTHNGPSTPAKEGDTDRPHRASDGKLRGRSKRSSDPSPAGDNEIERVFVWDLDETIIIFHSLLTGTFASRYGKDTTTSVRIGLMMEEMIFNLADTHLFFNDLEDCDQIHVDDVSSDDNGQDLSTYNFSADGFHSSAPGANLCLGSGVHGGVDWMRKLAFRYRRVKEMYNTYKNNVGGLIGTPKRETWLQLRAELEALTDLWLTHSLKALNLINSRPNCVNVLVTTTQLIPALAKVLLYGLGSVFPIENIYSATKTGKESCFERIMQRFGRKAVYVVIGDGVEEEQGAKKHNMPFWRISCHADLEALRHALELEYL
Target sequence (Q15475 whole entry, looked up): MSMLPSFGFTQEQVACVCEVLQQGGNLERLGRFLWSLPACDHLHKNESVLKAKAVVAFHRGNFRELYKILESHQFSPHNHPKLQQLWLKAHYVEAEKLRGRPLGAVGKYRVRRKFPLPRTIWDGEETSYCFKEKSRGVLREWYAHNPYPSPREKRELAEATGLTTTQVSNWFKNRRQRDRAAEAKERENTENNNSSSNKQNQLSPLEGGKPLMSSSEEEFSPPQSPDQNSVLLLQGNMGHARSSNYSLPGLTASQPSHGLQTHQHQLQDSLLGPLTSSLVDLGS
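AlphaScreen with GST-Six1 and His-Eya2 (5X mix: 250 nM and 500 nM), glutathione donor and nickel acceptor beads; buffer 50 mM Tris pH 8.0, 300 mM NaCl, 1 mM TCEP; 1 h at 37 C in the dark.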
IL1B secr inh: qHTS for Inhibitors of Inflammasome Signaling: IL-1-beta AlphaLISA Primary Screen; 360,000 tested, 4.7% active; AID 743279, 2014; activity change, % at 57.5 µM; THP-1 LPS/ATP IL-1B secretion, AlphaLISA, 16 h; active compounds read low; in the data active = activity change below about -50%; inconclusive = mostly about -30% to -49%
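Secreted IL-1B measured by AlphaLISA bead assay after 16 h compound exposure of THP-1 cells; compounds (final up to 57.5 uM) added 1 h before LPS (250 ng/mL) and ATP (1.25 mM) stimulation; lower signal means less secretion.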
CtBP-E1A blk: qHTS Assay for Inhibitors of the CtBP/E1A Interaction | AlphaScreen GST-E1A/His-CtBP binding, 1536-well; active compounds read low | activity change, % (concentration not given with the values) | 340,000 tested, 0.49% active | AID 651724, 2012; in the data active = activity change below about -65%; inconclusive = mostly about -30% to -63%
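Homogeneous bead-based format: GST-tagged E1A captured on glutathione donor beads, His-tagged CtBP on nickel acceptor beads; compounds precede bead addition by 2 h at 37 °C.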
TDP1 cell CPT: qHTS for Inhibitors of human tyrosyl-DNA phosphodiesterase 1 (TDP1): qHTS in cells in presence of CPT | chicken DT40 Tdp1-/-;hTDP1 cells + 20 nM CPT, ATP luminescence, 48 h | Potency, µM (titrated, usually from 46.2 µM), for inactives: at the highest dose activity change, negative = growth inhibition, most hits filed as inhibitors | AID 686979, 2013 | 420,000 tested, 12% active; also: potency is read from the fitted curve at half-maximal effect; nearly all actives have a fitted effect of over 55% in size
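Cell growth measured by CellTiter-Glo luminescence after a minimum 48 h, 37 C compound exposure with 20 nM CPT in Tdp1-knockout DT40 cells stably expressing hTDP1, seeded 400/well; qHTS titration format.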
TDP1 cell noCPT: qHTS for Inhibitors of human tyrosyl-DNA phosphodiesterase 1 (TDP1): qHTS in cells in absence of CPT; Potency, µM (top dose mostly 46.2 µM), for the others: at the top dose activity change, negative = growth inhibition, usual class: inhibitors; 420,000 tested, 15% active; DT40 Tdp1-/- hTDP1 cells, no CPT, ATP luminescence, 48 h; AID 686978, 2013; also: potency is read from the fitted curve at half-maximal effect; nearly all actives have a fitted effect of over 55% in size
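A cellular qHTS used chicken DT40 cells lacking endogenous Tdp1 but carrying stably transfected human TDP1. Compounds were applied without camptothecin, and cell growth kinetics were judged by ATP-dependent luminescence after ≥48 hr.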
TDP1 inh: qHTS Assay for Inhibitors of Tyrosyl-DNA Phosphodiesterase (TDP1); recombinant TDP1, AlphaScreen DNA substrate cleavage; Potency, µM (highest dose often 130 µM), for the others: at the top dose activity change, negative = inhibition, hits mostly inhibitors; 350,000 tested, 0.28% active; AID 485290, 2010; also: potency is read from the fitted curve at half-maximal effect; nearly all actives have a fitted effect of over 40% in size
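AlphaScreen read-out: signal falls as enzyme removes the 3' tyrosine-FITC from a 5'-biotinylated DNA oligo (15 nM, 5 min, RT). Enzyme was E. coli-made recombinant Tdp1 at 1 nM, exposed to compound for 15 min beforehand; beads 10 ug/ml, 10 min.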
* marks the source's active call; other numbers are inactive results; ? = inconclusive; · = no result shown; [ ] = another dose, or the depositor's remark. Unless noted, calls follow the shape of the dose curve; as a rule, active = well fitted curve in the direction sought with a large enough effect; inconclusive = small, poorly fitted or top-dose-only effect, or another doubt; inactive = no such curve, though single readings can be large; an effect the other way counts as inactive or inconclusive. % is scaled to controls: 0 for no effect and ±100 for the full control effect.

SMILES	Six1-Eya2 blk	IL1B secr inh	CtBP-E1A blk	TDP1 cell CPT	TDP1 cell noCPT	TDP1 inh
Cn1cnnc1SCC(=O)Nc1ccc(S(N)(=O)=O)cc1	-8.1	44.5	·	-1.4%	-6.0%	1.5%
CCOC(=O)COc1ccc(/C=C(\C#N)c2nc3ccc(C)cc3[nH]2)cc1OC	·	·	·	?	?	-11.0%
O=C(C1CCN(C2CCN(C/C=C/c3ccccc3)CC2)CC1)N1CCOCC1	3.4	-28.6	-8.1	?	?	·
CN(CC(=O)Nc1ccc(S(=O)(=O)N2CCCC2)cc1)Cc1c(F)cccc1Cl	-18.7	-59.6*	-8.5	14.6µM*	16.4µM*	-2.7%
COc1ccccc1C(=O)N(CN1CCCC1=O)c1cccc(Cl)c1	4.9	16.9	-4.9	?	?	3.3%
CCc1ccc(C2=C(C)C(N3CCC(C(=O)NCCc4ccco4)CC3)=NS2(=O)=O)cc1	·	·	·	?	18.4µM*	1.9%
CCNCC(=O)N1c2ccccc2CCc2ccc(NC(=O)OC(C)C)cc21	-11.7	-66.2*	-7.4	?	16.4µM*	·
O=[N+]([O-])c1ccc(C[n+]2cc(-c3ccccc3)n3c2CCCCC3)cc1	-1.6	-7.3	-13.5	?	11.6µM*	8.1%
COc1nc(N(C)C)nc(-n2nnc(C(C)=O)c2C)n1	1.7	-3.9	-3.2	2.7%	-15.0%	2.0%
COc1cc(NS(=O)(=O)c2ccc3[nH]c4c(c3c2)CCCCCC4)cc(OC)c1	·	·	·	?	11.6µM*	11.0%
O=c1c(Br)c(NCc2ccccc2)cnn1-c1ccc(F)cc1	3.7	-29.2	0.0	-17.6%	-8.2%	-2.6%
CCNC(=O)COC(=O)CCNC(=O)c1ccc(Cl)cc1	0.3	5.4	-0.1	-9.1%	21.4%	5.5%
COc1ccccc1NS(=O)(=O)c1ccc(Cl)c(NC(=S)NC(=O)C2CCCC2)c1	-1.1	-6.2	-17.6	23.1µM*	29.1µM*	0.0%
CC1CCN(S(=O)(=O)c2ccc3c(c2)N(CC(=O)NCCN(C)C)C(=O)CO3)CC1	·	·	·	·	·	1.3%
Cc1cccc(-c2nc3cc(NC(=O)C4CCCO4)ccc3o2)c1 (configuration not stated)	-1.4	-2.8	8.2	?	?	2.7%
O=C(Nc1ccccc1C(=O)Nc1nnc(C(F)(F)F)s1)c1ccccc1	-0.1	·	5.6	2.91µM*	4.11µM*	3.8%
Cc1cnc(CNc2ccnc(-c3ccc(C(=O)N(C)C)cc3)n2)cn1	·	·	·	-3.6%	18.2%	·
COc1ccc(NC(=O)Nc2ccc(N(C)C)cc2)cc1	-22.8	-10.6	-12.4	-9.8%	-11.3%	11.0%
COc1ccc(NS(=O)(=O)c2cccc(NC(=O)c3ccccn3)c2)cc1	-6.2	-6.4	·	20.6µM*	?	2.9%
CCOC(=O)c1oc2c(CN3CCN(C)CC3)c(O)c(CC)cc2c(=O)c1-c1nc2ccccc2s1	5.3	34.1	-1.1	0.3%	3.4%	·
C[C@H]1CN([C@@H](C)CO)S(=O)(=O)c2ccc(Br)cc2O[C@@H]1CN(C)Cc1ccccc1	-7.7	0.0	-11.9	?	20.6µM*	·
CCCCNC(=O)c1ccc2nc(CC)c(N(C)Cc3cccs3)n2c1	-5.0	-74.0*	-0.7	18.4µM*	?	·
COc1cc(Cl)c(C)cc1NC(=O)CCn1cnc2onc(-c3ccc(F)cc3)c2c1=O	·	·	·	18.4µM*	?	-5.3%
CCCC[C@@H]1CNC(=S)N1CCc1cccc(F)c1	-1.4	-12.4	2.1	-74.2%	?	5.1%
O=C(CC1C(=O)NCCN1Cc1ccc(-c2ccccc2)cc1)NC1CCC1 (configuration not stated)	-1.7	-20.9	·	-27.6%	14.6µM*	4.8%
SMILES	Six1-Eya2 blk	IL1B secr inh	CtBP-E1A blk	TDP1 cell CPT	TDP1 cell noCPT	TDP1 inh
CC(C)(CO)Cc1cc(C(C)(C)C)c(O)c(C(C)(C)C)c1	-1.9	3.4	3.1	18.4µM*	?	10.7%[56.1 µM]
COc1cc(OC)c(NC(=O)Nc2sc3nc4n(c(=O)c3c2C)CCC(C)CC4)cc1Cl (configuration not stated)	·	·	·	5.17µM*	5.8µM*	4.9%
COc1ccc(-n2ccnc2SCC(=O)Nc2ccc(F)cc2F)cc1	·	·	·	?	-27.2%	11.0%
Cc1cccc(C(=O)Nc2cccnc2Cl)c1	11.9	-10.5	2.8	-1.9%	?	·
Brc1ccccc1-n1nnc(-c2ccnc3ccccc23)n1	-10.7	20.1	-14.6	?	?	6.4%
CCCNC(=O)CCCCn1c(=S)[nH]c2c([nH]c3ccc(OC)cc32)c1=O	1.2	6.4	·	5.8µM*	5.8µM*	5.9%
Cc1cccc(-c2ccc3[nH]c4c(c3c2)CCN2C[C@@H]([C@H](C)OC(=O)Nc3ccccc3C)[C@@H](N(C)C(=O)Nc3ccccc3C)C[C@@H]42)c1	-15.5	-21.1	-16.9	?	25.9µM*	·
O=C(CC(O)(c1ccccc1)c1ccccc1)Nc1ccccn1	0.7	21.0	6.9	14.6µM*	?	·
O=C1C(=O)c2ncccc2-c2cccnc21	·	·	·	5.96µM*	5.31µM*	·
CSc1ccc(CCNC(=O)C(C)n2nc(C)c3sc4ccccc4c3c2=O)cc1 (configuration not stated)	·	·	·	?	?	2.9%
CCN1C[C@@H]2[C@@H]3C(=O)N(Cc4ccccc4)C(=O)[C@@H]3[C@](CC)(C1=O)N2C(=O)c1ccc(Cl)c(Cl)c1	10.3	-14.2	0.0	16.4µM*	25.9µM*	·
O=C(Nc1cc2c(cc1C(=O)c1ccccc1Cl)OCCO2)c1ccc(Br)cc1	·	·	·	-0.4%	12.2%	-0.4%[12.3 µM]
COc1ccc(OC)c(NC(=O)CN(C)S(=O)(=O)c2ccc3[nH]c4c(c3c2)CCCC4)c1	·	·	·	18.4µM*	20.6µM*	8.7%
CC(=O)NCCC(=O)Nc1cc(S(=O)(=O)Nc2ccc(Cl)cc2)ccc1N1CCCC1	6.7	-1.9	-0.4	?	?	·

Screening data (PubChem)
